PubChem BioAssay AID1645850 (National Center for Advancing Translational Sciences (NCATS), 2021)
Inconclusive results are not listed. The source made the active and inactive calls. Calls follow the shape of the dose curve; as a rule, active = well fitted curve in the direction sought with a large enough effect in the repeat runs; inconclusive = weak or mixed curves, or another doubt; inactive = no such curve, though single readings can be large or run the other way.

Experiment: Comparison of Janus kinase inhibitors to block the type I interferon pathway in human skeletal muscle cells: CTG Counterscreen
Details: human skeletal muscle cells viability, CellTiter-Glo ATP luminescence; series mostly up to 45.9 µM
From the text: Assay Submitter (PI): Travis B. Kinder Ph.D.
National Center for Advancing Translational Sciences (NCATS)
The family of Janus kinases (JAK1, JAK2, JAK3, TYK2) mediate signal transduction from cytokine receptors through phosphorylation and activation of intracellular signaling pathways and transcription factors. Small molecule antagonists of JAKs (jakinibs) have been developed with varying selectivity for the use in malignancies and immune regulation. […] We have assayed a library of 48 jakinibs for their ability to inhibit the JAK1/TYK2-dependent type I interferon (IFN) - major histocompatibility complex (MHC) class I pathway in human skeletal muscle cells genome-engineered to fuse a pro-luminescent HiBiT peptide to endogenous MHC class I.
The assay utilized CRISPR/Cas9 genome-engineered immortalized human myoblasts, C25cl48, where a pro-luminescent reporter HiBit was fused to the C-terminus of endogenous MHC class I allele HLA-B*08:01 (HLA-B HiBit myoblasts) (Kinder et al., 2020). […] After 24 hrs of treatment, cells were assayed by CellTiter-Glo Luminescent Cell Viability Assay (Promega) and luminescence measured by a ViewLux 1430 Ultra HTS (Perkin Elmer). […]
7; Detector; 5 sec; Measure luminescence with ViewLux 1430 Ultra HTS (Perkin Elmer). […]

Structure (SMILES)	outcome
CC1CCCCCC(=O)c2c(O)cc(O)cc2CC(=O)O1 (configuration not stated)	inactive
CC(C)(O)/C=C\C(=O)[C@](C)(O)[C@H]1[C@H](O)C[C@]2(C)[C@@H]3CC=C4[C@@H](C=C(O)C(=O)C4(C)C)[C@]3(C)C(=O)C[C@@]12C	inactive
